TRHR agonist: activates the human TRH receptor | 360,000 tested, 0.18% active | activation, % at 2 µM | TRHR cells, calcium flux fluo-8, FDSS agonist mode; further: 0% is about no effect
Target sequence (P34981 whole entry, looked up): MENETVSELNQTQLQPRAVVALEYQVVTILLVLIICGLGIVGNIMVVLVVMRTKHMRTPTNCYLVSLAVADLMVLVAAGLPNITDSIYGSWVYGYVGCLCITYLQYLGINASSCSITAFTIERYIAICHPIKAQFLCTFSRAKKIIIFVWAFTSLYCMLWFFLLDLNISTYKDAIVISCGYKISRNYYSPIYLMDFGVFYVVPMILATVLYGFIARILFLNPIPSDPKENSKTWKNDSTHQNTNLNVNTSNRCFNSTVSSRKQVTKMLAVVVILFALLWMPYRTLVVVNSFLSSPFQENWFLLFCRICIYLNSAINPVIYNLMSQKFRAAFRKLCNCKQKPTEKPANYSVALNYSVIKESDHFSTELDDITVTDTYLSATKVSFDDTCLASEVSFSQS
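TRHR-expressing cells loaded with fluo-8 calcium dye; 23 nL library compound pin-transferred, kinetic FDSS fluorescence (Ex 480/Em 530) recorded about 180 s for agonist-induced calcium release, before a 10 nM TRH EC20 addition for potentiator mode.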
D1 ag: activates the human D1 dopamine receptor; P21728; HEK293 T-REx D1 cells, calcium flux, agonist mode; activation, % at 2 µM; 360,000 tested, 1% active; further: 0% is about no effect
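Tetracycline-induced HEK293 TREx D1 cells, force-coupled to calcium signalling, were dye-loaded with a no-wash calcium kit. Compound was pin-added after a 10 s baseline. Fluorescence was read kinetically at 1 cycle/s for 180 s, with calcium rises flagged as agonism.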
D1 antag: blocks dopamine activation of the human D1 receptor | AID 504652 | HEK293 TREx D1 cells, calcium flux, dopamine EC80; hits give low values | 360,000 tested, 3.2% active | activity change, negative = inhibition, % at 10 µM; in the data active means activity change below about -30%; further: on the % scale 0 is the no-effect control and ±100 the full control effect
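Compound effects on dopamine-evoked calcium signalling were measured in tetracycline-induced HEK293 Trex D1 cells. Dopamine at EC80 followed a 180 s compound pre-read, and fluorescence was tracked kinetically for 180 s more.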
D1 potentiator: potentiators of human D1 dopamine receptor; potentiation, % at 10 µM; HEK293 TREx D1 cells, calcium flux, dopamine EC20 potentiation; 360,000 tested, 0.036% active; P21728; in the data active means potentiation above about 30%; further: 0% is about no effect
TRHR PAM: allosterically enhances the human TRH receptor; P34981; TRHR cells, fluo-8 calcium fluorescence, EC20 TRH enhancement; enhancement, % at 2 µM; 360,000 tested, 0.66% active; in the data active means enhancement above about 30%; further: 0% is about no effect
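Enhancer read-out: after compound pinning and an initial kinetic agonist-mode read, an EC20 of TRH (10 nM final) was injected and fluo-8 calcium signal (Ex 480/Em 530) followed at 1 s/cycle for 100 cycles in TRHR-expressing cells.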
* = called active by the depositor; · = no result shown; ! = repeats disagree. A selection: hits, their analogues and other compounds. The true share with any hit is near 4.7%. Unless noted, no stated cut-off is given here; in the data, active means activation above about 30%; inactive means the rest.

SMILES | TRHR agonist | D1 ag | D1 antag | D1 potentiator | TRHR PAM
CCCn1cc(S(=O)(=O)c2cccc(Cl)c2)c(=O)c2cc(F)c(N3CCCC3)cc21 | -0.1 | 0.8 | -24.0 | 5.8 | 6.2
COc1ccc(CNC(=O)C(C)Sc2ccc(S(=O)(=O)N3CCOCC3)cn2)cc1 (stereo not given) | 0.3 | 5.4 | -31.7* | 2.1 | -3.3
CCOC(=O)c1cnc2ccc(OCC)cc2c1NCc1ccccc1 | -0.5 | 10.5 | -31.9* | -10.6 | 4.5
Cc1cc(NS(=O)(=O)c2ccc(NS(=O)(=O)c3ccc(Br)cc3)cc2)no1 | -0.1 | 0.9 | 4.6 | 0.5 | 33.4*
N#Cc1ccc(-c2ccc(OCC(=O)Nc3cccnc3)cc2)cc1 | 1.0 | 19.5 | -45.2* | -6.8 | -2.3
CCOC(=O)c1[nH]c(C)c(CCC(=O)Nc2ccccc2C(=O)OC)c1C | -0.2 | 6.2 | -7.4 | -3.4 | -5.9
Cc1nn(C)c(C)c1NC(=O)COc1ccc(Cl)cc1 | -0.1 | 14.3 | -33.5* | 1.1 | 2.4
CCN1CCN(c2cc3c(cc2F)c(=O)c(S(=O)(=O)c2ccc(OC)cc2)cn3CC)CC1 | 0.5 | -1.0 | -0.5 | 3.2 | 18.2
Cc1ccccc1CNC(=O)CCCn1c(=O)c2cccn2c2ccccc21 | -0.2 | 3.7 | 1.7 | -4.1 | 17.4
CCCC(=O)Nc1ccc2c(c1)C(=O)NC2=O | 0.4 | -0.2 | -18.7 | -5.0 | 4.3
COc1cc(C)ccc1OCCSc1nc2ccc(NC(=O)c3ccco3)cc2s1 | -0.5 | -0.1 | -28.7 | -1.2 | 28.9
O=C(Cc1ccccc1F)Nc1cccc2cccnc12 | 0.0 | -0.8 | 5.0 | -0.9 | 6.2
O=C(CN1C(=O)c2ccccc2C1=O)N1CCN(c2ccccn2)CC1 | 0.1 | 1.1 | -30.3* | -0.1 | -3.6
C=C(C)c1cccc(C(C)(C)NC(=O)Nc2ccc(OC)nc2)c1 | 0.6 | 3.4 | -4.9 | 0.1 | -3.5
CC(Oc1cccc(Cl)c1)C(=O)Nc1ccc(S(=O)(=O)N(C)C2CCN(C)CC2)cc1 (stereo not given) | 3.5 | 93.8* | -61.6* | -8.5 | 0.0
COc1ccc(NC(=O)C(C)Oc2ccc(/C(C)=N\O)cc2)cc1 (stereo not given) | 3.8 | 51.3* | -1.4 | -1.6 | -3.5
NC(=O)NC(=O)COC(=O)CN1C(=O)C2CCCCC2C1=O (stereo not given) | 0.5 | 0.7 | -9.0 | -1.1 | 35.6*
Cc1ccc(C)c(N(C)C(=O)c2cc3c(s2)-c2ccccc2OC3)c1 | -0.3 | -1.3 | 7.7 | 2.0 | 8.3
O=C(O)CCN1CCOCC1 | 0.5 | 1.1 | -67.2* | -2.4 | 2.1
CCOc1ccc(NS(=O)(=O)c2ccc(C(=O)N3CCCCC3)cc2)cc1 | 7.2 | 50.4* | -15.2 | -9.1 | -4.1
COc1ccc(C2CC(c3ccccc3)=NN2C(=O)COC(=O)c2cc(S(=O)(=O)N3CCOCC3)ccc2Cl)cc1 (stereo not given) | 1.3 | 9.3 | -13.8 | 0.2 | 39.7*
Cc1noc(C)c1S(=O)(=O)Nc1cccc(CO)c1 | 0.5 | 2.7 | -31.4* | -5.3 | 0.0
Nc1c(C(O)(C(F)(F)F)C(F)(F)F)cc(C(O)(C(F)(F)F)C(F)(F)F)c2ccccc12 | 2.1 | 39.8* | -29.7 | 4.5 | 1.6
COc1ccc(NC(=O)/C(C#N)=C/c2ccc(Br)o2)cc1 | 0.4 | 5.6 | -0.6 | 0.8 | 0.0
S=C(NCc1ccccc1)NCc1ccc(Cl)cc1 | 0.1 | 6.4 | -15.0 | 0.4 | -1.5
SMILES | TRHR agonist | D1 ag | D1 antag | D1 potentiator | TRHR PAM
Cn1c(=O)n(C)c2cc(N3CCOCC3)c(NC(=O)c3ccccc3Br)cc21 | -1.3 | -0.5 | -43.0* | -2.2 | 2.9
O=C(NC1CC1)c1cc2c(s1)-c1ccccc1OC2 | 0.0 | 0.0 | -46.3* | -10.3 | 2.3
COc1ccc(OC)c(CNC(=O)C2CCCN(c3ncnc4c3nc3n4CCCCC3)C2)c1 (stereo not given) | -0.7 | 1.4 | -33.1* | -1.3 | -11.0
O=C(CCCN1CCC(O)(c2cccc(C(F)(F)F)c2)CC1)c1ccc(F)cc1 | -1.8 | 61.3* | -0.3 | 2.4 | 1.0
CC(C)CC(=O)Nc1nc2nc(-c3ccccc3)cc(=O)n2[nH]1 | 0.9 | 0.3 | -6.2 | 0.1 | 2.9
CC(C)(C)OC(=O)N1CCc2nc(N3CCN(c4ncccn4)CC3)ncc2C1 | 0.9 | 4.6 | -8.5 | 0.1 | -1.5
Cc1nc(CC(=O)Nc2nc(-c3ccccc3)cs2)cs1 | -0.7 | 2.2 | -10.0 | 9.0 | 7.1
OCc1cnc(SCc2ccccc2)n1Cc1ccccc1 | -0.1 | 3.4 | 2.1 | -1.8 | -6.7
COc1ccc(NC(=O)CN2CCN(C(=O)C3CCCO3)CC2)c(OC)c1 (stereo not given) | 0.0 | 50.0* | 4.2 | 3.1 | 14.7
CCCCC(=O)Nc1cc(-c2nc3cccnc3s2)ccc1C | 0.3 | 1.0 | -1.3 | -0.1 | -9.5
Cc1ccc(-c2c3c(=O)n(C)c(=O)n(C)c3c3c(C)nc4ccccc4n23)cc1 | 0.6 | 0.4 | -3.7 | -3.4 | 15.5
CCc1ccc(C(=O)C(C)OC(=O)CNS(=O)(=O)c2ccc(C)cc2)cc1 (stereo not given) | -0.7 | 32.0* | 4.9 | -2.6 | 1.8
O=C(Nc1ccc(Br)cc1)C1CCCN1S(=O)(=O)c1ccc(F)cc1 (stereo not given) | -0.6 | 4.0 | -14.0 | -2.9 | -9.2
Cc1c(C(=O)Nc2ccccc2F)sc2ncnc(N(C)C3CCCCC3)c12 | 0.4 | 9.1 | 2.4 | -2.5 | 1.7
Cc1ccc(S(=O)(=O)N2CCc3cc(C(=O)Nc4c(F)cccc4F)ccc32)cc1 | 1.3 | 2.6 | 0.1 | -1.2 | 0.2
O=C(c1ccc(CS(=O)c2ccccc2Cl)o1)N1CCN(c2ccccn2)CC1 (stereo not given) | 0.3 | 3.2 | -35.7* | -4.0 | -6.4
CCCCOc1ccc(CSc2nnc(C)n2N)cc1[N+](=O)[O-] | 0.7 | 1.0 | -19.4 | 8.0 | 1.2
COc1ccc(-c2cc(C(=O)Oc3cccc(C)c3)c3ccccc3n2)cc1 | 0.8 | 11.2 | -14.3 | 0.3 | -6.5
Cc1sc2ncnc(N3CCC(C(=O)NNC(=O)COc4ccccc4F)CC3)c2c1C | -0.6 | 5.2 | -40.3* | 2.9 | -1.3
O=C(NNC(=S)Nc1ccccc1C(F)(F)F)C1CC1 | -0.7 | 1.0 | -36.6* | -5.5 | -2.0
Cc1cccc(CSc2ncc(Cl)c(C(=O)Nc3sc4c(c3C(N)=O)CCCC4)n2)c1 | 1.6 | 0.5 | 12.5 | -0.8 | -1.1
O=C(Nc1ccc(OCc2cc(=O)n3ccsc3n2)cc1)c1ccc(F)cc1 | 0.7 | 1.4 | -0.8 | -1.0 | 0.4

Screening results (PubChem)
